Screening results deposited in PubChem by Broad Institute.
This is one part of a sample in which hits are shown more often than they occur.
PD-1 reversal = activators reversing PD-1 mediated T-cell inhibition, primary screen, luminescence, primary human CD4 T cells, PD-L1 beads | CellTiter-Glo 96 h | activation, % (concentration not given with the values) | 29,000 tested, under 10 active | AID 2316, 2010; call rule not given here;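 note: 0% = median vehicle wells and 100% = positive control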
NOMO-1 viab = NOMO-1 AML cell viability reduction, primary screen, STK33 inhibitor project, CellTiter-Glo luminescence | NOMO-1 AML viability, 72 h | inhibition, % (test concentration not listed) | AID 2330, 2010 | 37,000 tested, 7.5% active; in the data active = inhibition above about 80%; inconclusive = no clear call, values can overlap the other calls
U2OS ROS induce = ROS inducers in U2OS cancer cells, primary screen, cell-based, H2DCF-DA fluorescence; U2OS ROS induction; ROS induction (% of piperlongumine), % at 10 µM; 46,000 tested, 2% active; AID 624156, 2012; in the data active = ROS induction above about 79%, passing the limit was not always enough; inconclusive = no clear call, values can overlap the other calls;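 note: 0% = DMSO vehicle median and 100% = reference compound median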
* hit, by the source's call; ? = inconclusive; / = not tested or not shown.

SMILES | PD-1 reversal | NOMO-1 viab | U2OS ROS induce
C[C@H](CO)N1C[C@H](C)[C@H](CN(C)Cc2ccc(Oc3ccccc3)cc2)Oc2ccc(NC(=O)Cc3ccccc3)cc2CC1=O | / | 116* | 20
CCOC(=O)c1cn(C(=O)CCSc2ccc(OC)cc2)nc1N | / | / | -6
C[C@H](CO)N1C[C@H](C)[C@@H](CN(C)C(=O)Nc2ccc(F)cc2)Oc2ccc(NC(=O)Nc3ccc(C(F)(F)F)cc3)cc2C1=O | -3 | 29 | 7
Cc1ccc(-c2nc(C(=O)N(C)c3cc(C)ccc3C)c3n2CCCCC3)cc1 | / | / | 8
Cc1oc2c(c1C(=O)N1CCC(C)CC1)C(=O)c1ccccc1C2=O | -6 | 113* | 21
COc1ccc2[nH]c3c(=O)n(CCN4CCC(Cc5ccccc5)CC4)cnc3c2c1 | / | / | 18
NNC(=O)c1cc2c(s1)-c1ccccc1CC2 | -22 | 42 | -8
O=C(NO)c1cccc(C(=O)N/N=C/c2cc(F)ccc2O)c1 | / | / | -10
Cc1coc(C)c1C(=O)CC1(O)C(=O)N(CCCC#N)c2ccccc21 (centres undefined) | 1 | 32 | -8
CCOc1ccc(NC(=O)CN(Cc2ccccc2)S(=O)(=O)c2ccc(C)cc2)cc1 | / | / | 15
N#Cc1c(C(F)(F)F)cc(C2CC2)nc1SCCN1CCCCC1 | / | / | 38
C[C@@H]1O[C@@H](OC[C@H]2O[C@@H](Oc3ccc(O)cc3)[C@H](O)[C@@H](OC(=O)c3ccc(O)cc3)[C@@H]2O)[C@H](O)[C@H](O)[C@H]1O | 1 | -5 | -12
c1ccc(-c2nnc(N3CCc4ccccc43)nc2-c2ccccc2)cc1 | 0 | 40 | 103*
C[C@@H]1CN([C@H](C)CO)C(=O)Cc2cc(NC(=O)Cc3ccccc3)ccc2O[C@@H]1CN(C)Cc1ccc(-c2ccccc2)cc1 | -9 | ? | 203*
O=C(COc1ccc(Cl)cc1)Nc1ccc(O)c(-c2nc3ccccc3o2)c1 | / | 98* | /
C[C@H]1CN([C@@H](C)CO)C(=O)Cc2cc(NC(=O)Cc3ccccc3)ccc2O[C@@H]1CN(C)Cc1ccc(Oc2ccccc2)cc1 | -1 | 75 | 66
C[C@@H]1CN([C@H](C)CO)C(=O)c2cccc(NC(=O)NC3CCCCC3)c2O[C@H]1CN(C)Cc1ccc(Oc2ccccc2)cc1 | -4 | 114* | ?
C[C@@H]1CN([C@H](C)CO)C(=O)c2cc(NC(=O)Nc3cccc4ccccc34)ccc2O[C@H]1CN(C)Cc1ccc(Cl)c(Cl)c1 | -3 | 112* | 14
C=C1C(=O)O[C@H]2[C@H]1[C@@H](OC(=O)C(C)(O)C(C)Cl)C(OC(C)=O)/C(C(=O)OC)=C\CC[C@@]1(C)O[C@H]21 (some centres undefined) | -10 | 119* | 68
C[C@@H]1CCCCO[C@H](CN(C)C(=O)Nc2ccc(C(F)(F)F)cc2)[C@@H](C)CN([C@H](C)CO)C(=O)c2cc(NS(=O)(=O)c3cccs3)ccc2O1 | 0 | 52 | 20
COc1ccc(/C=C2\SC(N(C)c3ccc(Cl)cc3)=NC2=O)c(OC)c1OC | / | / | 31
C[C@@H]1CN([C@H](C)CO)C(=O)c2cccc(NC(=O)Nc3ccc(F)cc3)c2O[C@H]1CN(C)S(C)(=O)=O | -1 | 17 | 18
COc1ccc(CN2C(=O)C(O)(CC(=O)c3ccc4ccccc4c3)c3ccccc32)cc1OC (centres undefined) | / | 61 | /
O=C1CCCN2C(=N1)SC(=S)N2CN(Cc1ccccc1)Cc1ccccc1 | / | / | 5
COc1ccc(S(=O)(=O)N(CCc2ccccc2)CC(=O)Nc2cccc(Cl)c2)cc1OC | / | / | 4
SMILES | PD-1 reversal | NOMO-1 viab | U2OS ROS induce
N#Cc1cc(Br)ccc1N=C1CCCN1c1cccc(Cl)c1 | / | / | 8
C[C@H](CO)N1C[C@H](C)[C@H](CN(C)Cc2ccc(Cl)c(Cl)c2)Oc2c(NC(=O)Nc3ccccc3)cccc2C1=O | -4 | 68 | 30
COc1ccc2c(c1)OCC(Cc1ccc(OC)c(OC)c1)C2=O (centres undefined) | / | -3 | -2
CCn1c(C(=O)N2CCC(C(=O)NC3CCCCCC3)CC2)cc2sccc21 | / | / | -7
CC(C)=CCc1c(O)cc2oc3c(CC=C(C)C)c(O)c(O)c(CC=C(C)C)c3c(=O)c2c1O | / | / | 14
CSc1nsc(SC)c1C(=O)NC(=O)N1CCSCC1 | / | / | -15
CCOC(=O)c1nc2c(o1)NC(N)=C(C#N)C2c1ccc(Cl)cc1 (centres undefined) | 0 | 95* | 5
CN(C)C(=O)CSc1nnc(-c2cccc(F)c2)n1-c1ccccc1 | / | / | -8
C=C(C)[C@@H]1CC[C@]2(C(=O)O)CC[C@]3(C)[C@H](CCC4[C@]5(C)C(CC[C@]43C)[C@@](C)(CO)[C@@H](O)[C@@H]5C(=O)O)C12 (some centres undefined) | -1 | 9 | -2
CC1CCCC[C@H]2C(=O)C=C[C@H](O)[C@@H]2CC(=O)O1 (some centres undefined) | -16 | 108* | 63
O=c1c2ccccc2nc(-c2ccccc2)n1OCc1ccc(Br)cc1 | / | / | -1
